# Data reported in PubChem BioAssay AID1745850 (National Center for Advancing Translational Sciences (NCATS), 2022).
# About 260 (12%) of roughly 2,100 compounds were called active. Roughly 58% stayed inconclusive and do not appear here. Calls follow the shape of the dose curve; as a rule, active = well fitted cell-killing curve with a large enough effect; inconclusive = small, poorly fitted or top-dose-only effect, or effect the other way; inactive = flat fitted curve, though single readings scatter. The list shows a part of the results.
# Assay: Viability Counterscreen for Confirmatory qHTS for Inhibitors of ATXN expression; also: nearly all actives have a fitted effect of over 50% in size
# Conditions: HEK-293 ATXN2-luc cells viability, CellTiter-Fluor, 24 h; activity change, negative = cytotoxicity: at the top concentration
# Outline: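 Cells with an ATXN2-luciferase reporter were dosed in a dilution series for 24 h at 37 degrees C. Viability was read first with Gly-Phe-AFC at 25 uM final (fluorescence, ex 405/em 540), then SteadyGlo luminescence. Medium-only wells defined 100% inhibition.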
# Potency is read from the fitted curve at half-maximal effect.
Structure (SMILES),"activity change, negative = cytotoxicity",Potency
O=C(NC(c1ccc(Cl)cc1)c1cc(Cl)c2cccnc2c1O)c1cccnc1 (centres undefined),–,12.6 µM (active)
CCCCNCCCOc1cccc(Cl)c1Cl,-20.9% [at 57.5 µM] (inactive),–
COc1ccc(NC2=NCC(Cc3ccc(Br)cc3)S2)cc1 (centres undefined),-15.6% (inactive),–
C=CCNc1oc(-c2ccc(Cl)cc2)nc1C#N,-6.31% [at 57.5 µM] (inactive),–
COc1ccc(-c2cc(C3CCN(c4ccc(C(C)=O)cc4[N+](=O)[O-])CC3)[nH]n2)cc1,–,28.2 µM (active)
CN1CCC(N(C)C(=O)c2ccc(Cl)c(S(=O)(=O)N3CCc4ccccc43)c2)CC1,-25.1% [at 57.5 µM] (inactive),–
Cn1c(N)c(C(=O)Nc2ccc(-c3ccccc3)cc2)sc1=S,-20.9% [at 57.5 µM] (inactive),–
COc1ccccc1-c1ccc2c(c1)C(C)(Cc1cccc(F)c1)C(=O)N2 (centres undefined),-27.1% [at 57.5 µM] (inactive),–
CCN(CC)S(=O)(=O)c1ccc(C)c(NC(=S)N2CCN(c3ccccn3)CC2)c1,-29.4% [at 57.5 µM] (inactive),–
COC(=O)c1ccc(C(=O)Nc2cc(Cl)ccc2Cl)cc1NC(=O)c1ccc(N(C)C)cc1,-1.24% (inactive),–
COc1ccc(O)c(/C=N/NC(=O)c2ccc(OCc3cccc(Br)c3)cc2)c1,-21.1% (inactive),–
O=C(CN1C(=O)c2ccccc2S1(=O)=O)c1ccc(O)c(O)c1,-1.02% (inactive),–
Cc1cc(Nc2cccc([N+](=O)[O-])c2)n2c(nc3ccccc32)c1C#N,–,5.01 µM (active)
CCn1c(C)cc(C(=O)CN2C(=O)c3ccccc3S2(=O)=O)c1C,-1.78% (inactive),–
CCOC(=O)N1CCN(S(=O)(=O)c2ccc(C(=O)NNc3nc4c(C)cc(C)cc4s3)cc2)CC1,-28.2% (inactive),–
Cc1c(N=C2N=C(NC(=O)c3ccc(F)cc3)c3ccccc32)c(=O)n(-c2ccccc2)n1C,-23.7% (inactive),–
O=C(c1ccco1)N1CCN(c2ccnc3cc(Cl)ccc23)CC1,-8.67% [at 57.5 µM] (inactive),–
CO[C@@]12[C@@H]3N[C@@H]3CN1C1=C(C(=O)C(N)=C(C)C1=O)[C@@H]2COC(N)=O,9.55% (inactive),–
Cc1ccc(N=Nc2ccc(O)c3ncccc23)cc1,–,10 µM (active)
CCOC(=O)c1c(NC(=O)COC(=O)c2ccccc2NC)sc(C(=O)N(C)C)c1C,-22.4% (inactive),–
COc1ccc(N=Cc2cc3c(cc2O)OC(N)=C(C#N)C3c2ccccc2)cc1 (centres undefined),-26.4% (inactive),–
COC(=O)c1c(C)oc2ccc(N(C(=O)c3ccncc3)S(=O)(=O)c3ccc(C)cc3C)cc12,-23.2% (inactive),–
Cc1cc(N2CCN(c3nc(-c4ccccc4)cs3)CC2)c2ccccc2n1,-13.9% (inactive),–
Cc1cccc(OCCCC(=O)Nc2nc3ccccc3[nH]2)c1,-19.4% (inactive),–
COc1ccc(CC(N)c2csc(NC(=O)c3ccccc3OC)n2)cc1 (centres undefined),-15.7% [at 57.5 µM] (inactive),–

Structure (SMILES),"activity change, negative = cytotoxicity",Potency
Cc1cc(C)cc(OCC(=O)NNC(=S)NC(=O)C2CC2)c1,1.25% (inactive),–
Cn1c(=O)c2cc(NC(=O)Nc3cccnc3)ccc2n1Cc1ccc(Cl)cc1,-14.8% [at 57.5 µM] (inactive),–
CCc1nnc(NC(=O)c2ccc(S(=O)(=O)N(C)c3ccccc3)cc2)o1,-10.3% (inactive),–
COc1c(C)cccc1C(=O)Nc1ccc(N2CCN(C(=O)c3ccccc3C)CC2)cc1,–,25.1 µM (active)
COc1ccc(/C=C/C(=O)Nc2cccc(S(=O)(=O)N3CCCC3)c2)cc1OC,-3.83% (inactive),–
C=CCc1ccccc1OCC(O)CN1CCN(CCN2C(=O)c3cccc4cccc(c34)C2=O)CC1 (centres undefined),–,31.6 µM (active)
COc1ccc(/C=C2\CN(Cc3ccccc3)C/C(=C\c3ccc(OC)c(O)c3)C2=O)cc1O,–,12.6 µM (active)
CC(SC(C)C(=O)NN=Cc1cccc(Cl)c1)C(=O)NN=Cc1cccc(Cl)c1 (centres undefined),-28.8% (inactive),–
Cc1cc(C)c2nc(NNC(=O)c3cc(-c4cccs4)nc4ccccc34)sc2c1,-22.8% (inactive),–
C=CCN1C=CC(=O)[C@@H](OC(=O)Nc2ccc(Br)cc2)[C@H]1c1ccccc1Br,-15.2% (inactive),–
Cc1ccc2nc(SCc3ccc([N+](=O)[O-])cc3)[nH]c2c1,-12.6% (inactive),–
COC(=O)N/N=C/c1cn(CC(C)COc2ccccc2)c2ccccc12 (centres undefined),-29.4% [at 57.5 µM] (inactive),–
CCc1ccc(-n2cc(-c3ccc(F)cc3)[n+]3c2SCCC3)cc1,-20.7% [at 57.5 µM] (inactive),–
Cn1c(/C=C/c2ccc(Cl)cc2Cl)c([N+](=O)[O-])c(=O)n(C)c1=O,–,22.4 µM (active)
O=C(C1CCC(CNS(=O)(=O)c2cccc3nsnc23)CC1)N1CC=C(c2ccccc2)CC1 (centres undefined),-18.5% (inactive),–
O=C(NNC(=O)c1csc(-c2cnccc2C(F)(F)F)n1)c1ccc(C(F)(F)F)cc1,-18.1% (inactive),–
COc1ccc(-c2csc(NC(=O)c3ccccc3NS(=O)(=O)c3ccc(F)c(F)c3)n2)cc1,–,5.62 µM (active)
Cc1ccc(C)n1-c1ccc(C(=O)N2CCC(C(N)=O)CC2)cc1,-2.84% (inactive),–
CCC(=O)c1ccc(OCC(O)CN(CCc2ccccc2)Cc2ccccc2)cc1 (centres undefined),-22.7% (inactive),–
CC(C)=C1SC(N2CCN(c3ccc(C)c(Cl)c3)CC2)=NC1=O,-5.09% (inactive),–
Cc1ccc(Cn2ncc3c(NN)ncnc32)cc1,-26.4% [at 57.5 µM] (inactive),–
O=C(O)CSc1cc(NS(=O)(=O)c2ccc(Cl)cc2)c2ccccc2c1O,–,35.5 µM (active)
CN1CCC[C@H]1CCNc1ccc2c(=O)c3ccccc3n(C)c2c1,14.2% [at 57.5 µM] (inactive),–
Cc1cccc(N2CCN(C(=O)CNC(=O)Cc3ccccc3)CC2)c1C,-15.8% (inactive),–
CNc1ccc(Br)cc(C(=O)/C=C/c2ccc3c(c2)OCO3)c1=O,-17.3% (inactive),–

Structure (SMILES),"activity change, negative = cytotoxicity",Potency
Cc1cccc(N2CCN(S(=O)(=O)c3ccc4c(c3)C(C)(C)C(=O)N4C)CC2)c1C,-12% [at 57.5 µM] (inactive),–
CC(=O)c1ccc(C(=O)Nc2nnc(-c3ccc(Cl)cc3)o2)cc1,-8.23% (inactive),–
c1ccc(CN=C(NCc2ccccc2)NCc2ccccc2)cc1,–,31.6 µM (active)
O=C(NC(c1ccccc1)c1c(O)ccc2ccccc12)c1ccccc1Cl (centres undefined),-20.7% (inactive),–
CCCCCC(=O)N/N=C(\C)c1ccccn1,-17.7% (inactive),–
COC(=O)[C@H]1C[C@H](OC(=O)NC2CC2)[C@@]2(O)CN(S(=O)(=O)c3ccc(C)cc3)CC2[C@H]1C(=O)OC (some centres undefined),-1.83% (inactive),–
COc1cc2c(C(=O)N3CCOCC3)c(CSc3ccccc3)n(C)c2cc1Br,-20.7% [at 57.5 µM] (inactive),–
Cn1c(CO)c(-c2ccccc2)c2cc([N+](=O)[O-])ccc21,-14.2% (inactive),–
Cc1ccc2nc(NNC(=O)c3ccc(S(=O)(=O)N4CCc5ccccc5C4)cc3)sc2c1,–,10 µM (active)
O=c1ccc2ccccc2c2ccccc12,–,17.8 µM (active)
CCOC(=O)[C@H]1[C@H]2COc3ccc(OC)cc3[C@@H]2N2C(=O)c3cc(OC)c(OC)cc3NC(=O)[C@@]12C,-13% (inactive),–
CCC(=O)OCCNc1cc(Sc2nc3ccccc3[nH]2)c2nonc2c1[N+](=O)[O-],–,3.16 µM (active)
CC(=O)c1cccc(NC(=O)c2cccc3c(-c4cccc(C(N)=O)c4)coc23)c1,–,20 µM (active)
Cc1cc(OCC(=O)Nc2ccc(Br)cc2)cc2c1C(=O)CC(C)(C)O2,-17.5% (inactive),–
Cn1nnnc1Sc1ncnc2scc(-c3cccc(S(C)(=O)=O)c3)c12,–,22.4 µM (active)
CN1Cc2c(N3CCOCC3)nc3sc(C(=O)c4ccccc4)c(N)c3c2CC1(C)C,-21% (inactive),–
CN1CCC2(CC1)N=C(c1ccc(F)cc1)C(=S)N2C(=O)c1ccc(C(C)(C)C)cc1,-27.6% [at 57.5 µM] (inactive),–
COc1ccc(C(=O)NC(=S)NNC(=O)c2cnccn2)cc1,-14.6% (inactive),–
Cc1nn(-c2ccccn2)c2c1C(=O)CC(C)(C)C2N=[N+]=[N-] (centres undefined),-2.41% (inactive),–
CC(C)CCNC(=O)COc1cccc2c1OC(C)(C)C2,-12.4% [at 57.5 µM] (inactive),–
C/C(=N\NC(=O)CSCc1ccc([N+](=O)[O-])cc1)c1ccccc1O,-8.24% (inactive),–
CCOc1ccc(NC(=O)Nc2nnc(CC(=O)NCc3ccccc3)s2)cc1,-28.5% [at 57.5 µM] (inactive),–
CCOc1ccccc1C(=O)Nc1ccc2nc(N3CCN(c4ncccn4)CC3)cc(C)c2c1,–,11.2 µM (active)
NC(=O)c1c(NC(=O)c2ccc(S(=O)(=O)N3CCOCC3)cc2)sc2c1CCCCC2,-15.9% (inactive),–
CC[n+]1c(C=C2C=C(C)OC(C)=C2)sc2ccccc21,–,11.2 µM (active)

Structure (SMILES),"activity change, negative = cytotoxicity",Potency
Cc1ccc(SC2=C(N(C)C)C(=O)c3ccccc3C2=O)cc1,-9.87% [at 57.5 µM] (inactive),–
CC(C)(C)N(Cc1ccc2c(c1)OCO2)C(=O)/C=C\S(=O)c1ccccc1 (centres undefined),–,17.8 µM (active)
CCCCN1C(=O)/C(=C2/Sc3ccccc3N2C)S/C1=N\c1ncn[nH]1,-13.9% [at 57.5 µM] (inactive),–
COc1ccc(N2C3=C(CC4=C2CC(C)(C)CC4=O)C(=O)CC(C)(C)C3)cc1,-22% (inactive),–
CC(=O)Oc1ccc(Nc2ccccc2)cc1,-7.23% (inactive),–
O=c1c2c(nc3c(-c4ccc(Cl)cc4)c[nH]n13)CCC2,-24.2% (inactive),–
COc1ccc(C2CC(c3cccc(Cl)c3)=NN2c2ccc(S(N)(=O)=O)cc2)cc1 (centres undefined),3.61% [at 57.5 µM] (inactive),–
CCOC(=O)c1c(C)sc2c1N(C(=O)CN(CC)CC)c1cc(Cl)ccc1S2,–,22.4 µM (active)
Cc1ccc(C(=O)N/N=C/c2nc3ccccc3n2C)cc1,-26.8% [at 57.5 µM] (inactive),–
Cc1ccc(NC(=O)CCC(=O)c2cc(C)sc2C)nc1,-17.9% [at 57.5 µM] (inactive),–
COc1ccc(-c2sc3ccc(OC)cc3c2-c2ccc(O)cc2)cc1,-24.2% (inactive),–
Nc1c(C(=O)NCc2ccccc2)c2nc3ccccc3nc2n1-c1ccc2c(c1)OCO2,-23.9% (inactive),–
Cc1ccc2nc(NC(=O)CSCC(=O)OCC(=O)c3ccc(Br)cc3)sc2c1,-7.59% [at 57.5 µM] (inactive),–
COc1cccc(NC(=O)CSc2nc3ncc(Br)cc3[nH]2)c1,-9.63% (inactive),–
CC1=NN(c2nc3ccccc3[nH]2)C(=O)C1Cc1ccccc1 (centres undefined),–,8.91 µM (active)
CC(C)(C)c1ccc(CC(=O)N2CCC2(C)C(=O)Nc2cnc3ccccc3c2)cc1 (centres undefined),-23.1% (inactive),–
Cc1ccc(C(=O)N(C)CC(=O)Nc2ccc(Cl)c(C(F)(F)F)c2)cc1S(=O)(=O)N1CCCCC1,–,25.1 µM (active)
CC(NC1=CC(=O)c2cccnc2C1=O)C(O)c1ccccc1 (centres undefined),–,31.6 µM (active)
COC(=O)c1ccc(N2CCOCC2)c(NC(=O)Nc2cccc(OC)c2)c1,-8.48% (inactive),–
O=C(Nc1ccc(N2CCOCC2)c(Cl)c1)c1c(F)c(F)c(F)c(F)c1F,-11% (inactive),–
CC1CC2(C)Oc3ccccc3CC2C(C)C1CNCCCN(C)C (centres undefined),–,25.1 µM (active)
COc1cc(C)c(C(=O)CC(=O)c2c(C)cc(OC)cc2C)c(C)c1,-4.26% (inactive),–
Cc1nc(-c2ccc(Cl)cc2)sc1C(=O)NN,-25.7% [at 57.5 µM] (inactive),–
Cc1cccc(NC(=O)CCC(=O)N/N=C/c2ccc(O)cc2O)c1,-20.9% (inactive),–
